Reference: PubChem BioAssay
Inconclusive results are not listed. The source made the active and inactive calls. Unless noted, no stated cut-off is given here; in the data, active means percent of DMSO control GFP below about 86%; inactive means the rest, inconclusive results apart.

Assays:
[1] = yeast TOR pathway RPL19A-GFP modulators, primary screen, cell-based, S. cerevisiae, multiplex flow cytometry (AID 1862);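 further: lower values mimic rapamycin by blocking the RPL19A rise seen in DMSO cells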; details: S. cerevisiae RPL19A-GFP strain, flow cytometry fluorescence, 3 h; at 10 µM; stronger effect = lower value
[2] = modulators of MEP2-GFP levels in yeast, primary screen, S. cerevisiae, multiplex flow cytometry (AID 1867;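 active means GFP response, as percent of the DMSO control, above the screen-wide mean plus 3 SD, about 139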;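 further: median GFP channel fluorescence of barcode-gated MEP2-GFP cells measured by flow cytometry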); details: S. cerevisiae MEP2-GFP strain, 3 h, at 10 µM, stronger effect = higher value, 100% means same as DMSO wells
[3] = modulators of CIT2-GFP expression in yeast, primary screen, S. cerevisiae, GFP fusion, multiplex flow cytometry (AID 1870;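 active means percent response above a set limit, the screen-wide mean plus 3 SD, cut at about 130% in these data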;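 further: barcoded CIT2-GFP strain pooled with four other GFP strains with rapamycin as positive control; median GFP fluorescence per well over plate mean of DMSO wells so 100% = DMSO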); details: 3 h, at 10 µM, stronger effect = higher value
[4] = modulators of LAP4-GFP expression in yeast, primary screen, S. cerevisiae, multiplex flow cytometry (AID 1873;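 active means GFP signal, as percent of the solvent control, above the screen mean plus 3 SD, about 149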); details: 3 h, at 10 µM, stronger effect = higher value
[5] = modulators of AGP1-GFP expression in yeast TOR pathway, primary screen, cell-based, multiplex flow cytometry, S. cerevisiae (AID 1887;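 active means GFP signal above the screen-wide mean plus 3 SD, that is over about 124.5% of the solvent control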;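 further: AGP1-GFP fusion strain of S. cerevisiae within a five-strain barcoded multiplex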); details: 3 h, at 10 µM, stronger effect = higher value
[6] = inhibitors of CD8+ T cell-vesicle binding, pilot screen, LFA-1/ICAM-1 modulator project, MLPCN validation set, flow cytometry (AID 2523;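 active means response below a set limit, under 55% cells CD8-positive and vesicle-bound, and CD8 cells' 90th-percentile brightness under 279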;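 on vesicle binding response: mean PE anti-B7-1 fluorescence of CD8+ cells relative to row control; 100% = QL9-loaded vesicles with DMSO vehicle in the same plate row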); details: 2C mouse CD8+ T cells, at 7 µM, stronger effect = lower value; double positive events: measured here: CD8+/vesicle+ event percentage
[7] = biological target: Integrin beta-1 (Homo sapiens) + Integrin alpha-4 (Homo sapiens) (UniProt P13612+P05556); test: inhibition of HUTS-21 binding to VLA-4, pilot screen, VLA-4 allosteric modulator project, U937 cells, HUTS-21 mAb, flow cytometry, validation set (AID 2674;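 active means inhibition above 50%, about 3 SD of the validation set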;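 further: antibody binding induced by the VLA-4 ligand LDV present at three times its Kd; 0% = LDV ligand with antibody and no compound and 100% = antibody without LDV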); details: HUTS-21 LIBS mAb binding, at 6.7 µM, stronger effect = higher value, binding induced by LDV ligand
[8] = superoxide lowering in aged yeast cells, pilot screen, validation compound set (AID 2706;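 active means superoxide response below 65% of plate, a cut near 3 SD across the whole screen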;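 further: yeast exposed to compound for one week at 30 degrees C before staining; 100% = mean of all compound wells on the same plate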); details: S. cerevisiae aging, superoxide DHE fluorescence; at 10 µM; stronger effect = lower value
[9] = biological target: Beta-adrenergic receptor kinase 1 (Homo sapiens) (UniProt P25098); test: GRK2 binders displacing RNA aptamer, biochemical, validation, human GRK2, bead flow cytometry (AID 488806;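 active means aptamer binding inhibition above 30%, about 3 SD of noise from non-fluorescent compounds; inactive means inhibition at or below 30%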); details: bead-bound GRK2, FAM-aptamer displacement, at 10 µM, stronger effect = higher value
[10] = biological target: Beta-2 adrenergic receptor (Homo sapiens) (UniProt P07550); test: beta2AR agonists driving receptor internalization, pilot screen, cell-based, FAP fluorogen, flow cytometry, validation set (AID 504459;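 active means percent response above 42, roughly 3 SD of non-fluorescent test compounds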;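 further: agonist-driven loss of surface beta2AR via internalization measured by FAP dye flow cytometry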); details: Am2.2-beta2AR cells, FAP surface receptor flow cytometry; at 10 µM; stronger effect = higher value
[11] = biological target: AP-2 complex subunit beta (Homo sapiens) (UniProt P63010); test: inhibitors of arrestin peptide binding to AP2, pilot screen, biochemical, validation set, GST-AP2 beads, flow cytometry (AID 504541;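 active means inhibition above 54%, about 3 SD of non-fluorescent compounds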;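 further: AP2 carries R879A mutation and is captured from E. coli lysate; bead-bound FITC arrestin peptide fluorescence measuring arrestin peptide binding to AP2; 0% = DMSO wells and 100% = excess unlabeled arrestin peptide control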); details: FITC arrestin peptide, at 10 µM, stronger effect = higher value, AP2 beta2 appendage fragment, R879A mutant
[12] = yeast V-ATPase proton transport modulators, S. cerevisiae, pHLuorin, HTS validation (AID 504600; in the data active means response above about 15%;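 further: plate controls were DMSO for no effect and reference compound for full effect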); details: S. cerevisiae pHLuorin cytosolic pH, at 10 µM, stronger effect = higher value
[13] = system: anti-desmoglein-3 scFv antibody binding to human DSG3; test: inhibitors of anti-DSG3 scFv binding to DSG3, pilot screen, biochemical, validation compound set, bead-based, flow cytometry (AID 588368;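 active means binding below the plate cutoff, the plate median minus 3 SD, with a reading above zero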;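 further: signal is the median channel fluorescence of bead-bound GFP antibody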); details: Protein G beads, DSG3-Fc, scFv-GFP binding, at 10 µM, stronger effect = lower value
[14] = inhibitors of fungal efflux pumps CDR1, CDR2, MDR1, pilot screen, validation compound set, multiplex, phenotypic (AID 588506;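 active means efflux inhibition above 0.42, the validation set average plus 4 SD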;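 further: Nile Red retained in cells so higher fluorescence means more efflux inhibition; 0 = negative control wells and 1 = enniatin B 25 µM full block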); details: S. cerevisiae pump-expressing triplex, Nile Red efflux flow cytometry; at 10 µM; stronger effect = higher value; the pumps come from Candida albicans
[15] = biological target: ATP-binding cassette sub-family B member 6 (Homo sapiens) (UniProt Q9NP58); test: ABCB6 transporter inhibitors, pilot screen, K562-ABCB6 cells, flow cytometry, validation set (AID 588550;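 active means inhibition above the screen-wide mean plus 3 SD, about 51%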;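 further: 0% = DMSO wells and 100% = benzethonium chloride 70 µM positive control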); details: K562-ABCB6 porphyrin accumulation, 1 h, at 10 µM, stronger effect = higher value
[16] = promoters of myeloid differentiation in arrested cells, primary screen, cell-based, GFP/MAC1 double positive, flow cytometry, validation set (AID 588685;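 active means differentiation response of at least 50%, scaled between solvent and reference control, from cells with both markers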;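 further: compound exposure lasts four days before antibody staining and flow analysis; 0% = DMSO wells and 100% = 5 µM fulvestrant positive control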); details: ER-HoxA9 marrow cells, stronger effect = higher value, normalized: vehicle 0, fulvestrant 100

Beta-adrenergic receptor kinase 1 (Homo sapiens), sequence (P25098 whole entry, looked up): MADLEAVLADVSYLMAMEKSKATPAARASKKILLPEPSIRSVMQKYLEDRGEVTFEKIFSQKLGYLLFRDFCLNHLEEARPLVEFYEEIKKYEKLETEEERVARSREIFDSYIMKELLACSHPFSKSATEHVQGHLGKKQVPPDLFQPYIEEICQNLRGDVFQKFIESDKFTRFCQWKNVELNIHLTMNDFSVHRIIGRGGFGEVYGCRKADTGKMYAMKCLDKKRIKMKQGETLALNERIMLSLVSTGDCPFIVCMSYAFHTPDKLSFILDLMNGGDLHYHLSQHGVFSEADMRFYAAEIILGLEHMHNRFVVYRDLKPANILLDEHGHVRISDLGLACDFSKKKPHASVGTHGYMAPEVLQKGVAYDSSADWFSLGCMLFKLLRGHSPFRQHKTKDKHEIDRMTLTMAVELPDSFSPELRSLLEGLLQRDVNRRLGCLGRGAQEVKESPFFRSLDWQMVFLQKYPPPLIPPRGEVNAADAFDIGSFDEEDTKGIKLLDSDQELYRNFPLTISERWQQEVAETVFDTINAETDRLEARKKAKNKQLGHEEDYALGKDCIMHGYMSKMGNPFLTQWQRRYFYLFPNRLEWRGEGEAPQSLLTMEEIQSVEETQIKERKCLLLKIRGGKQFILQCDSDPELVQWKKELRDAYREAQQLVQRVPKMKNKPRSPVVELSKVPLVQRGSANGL
Integrin beta-1 (Homo sapiens) + Integrin alpha-4 (Homo sapiens), sequence (P05556 whole entry, looked up): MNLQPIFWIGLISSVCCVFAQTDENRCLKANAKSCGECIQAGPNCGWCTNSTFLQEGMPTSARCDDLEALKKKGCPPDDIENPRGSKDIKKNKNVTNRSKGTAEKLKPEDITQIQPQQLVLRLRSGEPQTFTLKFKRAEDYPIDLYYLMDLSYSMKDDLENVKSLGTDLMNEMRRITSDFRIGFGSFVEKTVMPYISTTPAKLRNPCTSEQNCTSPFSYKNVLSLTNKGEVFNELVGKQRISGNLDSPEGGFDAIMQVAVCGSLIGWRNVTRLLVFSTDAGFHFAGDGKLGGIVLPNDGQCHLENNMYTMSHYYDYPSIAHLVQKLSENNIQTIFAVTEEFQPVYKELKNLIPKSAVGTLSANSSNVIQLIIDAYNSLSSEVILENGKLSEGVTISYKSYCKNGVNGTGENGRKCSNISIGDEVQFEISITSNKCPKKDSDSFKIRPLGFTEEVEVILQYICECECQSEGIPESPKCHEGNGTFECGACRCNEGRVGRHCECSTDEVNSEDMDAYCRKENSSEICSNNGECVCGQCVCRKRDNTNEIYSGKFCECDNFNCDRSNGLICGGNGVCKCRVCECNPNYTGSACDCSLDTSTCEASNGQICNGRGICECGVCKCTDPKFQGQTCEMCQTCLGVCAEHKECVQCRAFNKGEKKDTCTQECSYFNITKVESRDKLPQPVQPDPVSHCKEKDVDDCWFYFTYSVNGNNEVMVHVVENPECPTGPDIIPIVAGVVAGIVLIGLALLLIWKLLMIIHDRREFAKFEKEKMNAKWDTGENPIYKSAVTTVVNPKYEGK
Integrin beta-1 (Homo sapiens) + Integrin alpha-4 (Homo sapiens), sequence (P13612 whole entry, looked up): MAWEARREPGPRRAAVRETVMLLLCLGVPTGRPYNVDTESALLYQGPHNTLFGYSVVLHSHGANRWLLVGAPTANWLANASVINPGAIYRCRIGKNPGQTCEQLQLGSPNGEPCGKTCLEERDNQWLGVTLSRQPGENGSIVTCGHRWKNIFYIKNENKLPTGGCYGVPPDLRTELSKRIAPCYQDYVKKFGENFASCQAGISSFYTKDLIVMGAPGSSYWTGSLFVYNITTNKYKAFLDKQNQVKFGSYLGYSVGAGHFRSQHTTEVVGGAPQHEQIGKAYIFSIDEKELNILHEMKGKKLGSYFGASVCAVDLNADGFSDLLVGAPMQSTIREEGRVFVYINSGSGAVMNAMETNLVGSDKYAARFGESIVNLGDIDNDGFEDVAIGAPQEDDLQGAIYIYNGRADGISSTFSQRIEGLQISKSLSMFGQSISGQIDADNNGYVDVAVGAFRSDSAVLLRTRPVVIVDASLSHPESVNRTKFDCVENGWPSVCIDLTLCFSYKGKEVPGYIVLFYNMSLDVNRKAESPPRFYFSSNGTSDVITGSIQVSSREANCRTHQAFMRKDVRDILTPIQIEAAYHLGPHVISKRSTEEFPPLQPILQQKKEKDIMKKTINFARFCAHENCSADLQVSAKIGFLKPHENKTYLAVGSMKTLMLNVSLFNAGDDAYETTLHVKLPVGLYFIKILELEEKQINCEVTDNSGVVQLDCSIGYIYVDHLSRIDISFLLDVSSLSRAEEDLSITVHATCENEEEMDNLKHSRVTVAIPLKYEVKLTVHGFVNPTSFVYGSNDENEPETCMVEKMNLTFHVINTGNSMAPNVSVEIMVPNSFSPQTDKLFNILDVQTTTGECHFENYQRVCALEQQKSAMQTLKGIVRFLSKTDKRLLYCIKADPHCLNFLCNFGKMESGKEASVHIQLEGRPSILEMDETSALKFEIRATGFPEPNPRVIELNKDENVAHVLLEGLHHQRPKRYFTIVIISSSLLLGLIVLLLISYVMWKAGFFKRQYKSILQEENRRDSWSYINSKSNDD
AP-2 complex subunit beta (Homo sapiens), sequence (P63010 whole entry, looked up, the tested form may be a part, one chain of several): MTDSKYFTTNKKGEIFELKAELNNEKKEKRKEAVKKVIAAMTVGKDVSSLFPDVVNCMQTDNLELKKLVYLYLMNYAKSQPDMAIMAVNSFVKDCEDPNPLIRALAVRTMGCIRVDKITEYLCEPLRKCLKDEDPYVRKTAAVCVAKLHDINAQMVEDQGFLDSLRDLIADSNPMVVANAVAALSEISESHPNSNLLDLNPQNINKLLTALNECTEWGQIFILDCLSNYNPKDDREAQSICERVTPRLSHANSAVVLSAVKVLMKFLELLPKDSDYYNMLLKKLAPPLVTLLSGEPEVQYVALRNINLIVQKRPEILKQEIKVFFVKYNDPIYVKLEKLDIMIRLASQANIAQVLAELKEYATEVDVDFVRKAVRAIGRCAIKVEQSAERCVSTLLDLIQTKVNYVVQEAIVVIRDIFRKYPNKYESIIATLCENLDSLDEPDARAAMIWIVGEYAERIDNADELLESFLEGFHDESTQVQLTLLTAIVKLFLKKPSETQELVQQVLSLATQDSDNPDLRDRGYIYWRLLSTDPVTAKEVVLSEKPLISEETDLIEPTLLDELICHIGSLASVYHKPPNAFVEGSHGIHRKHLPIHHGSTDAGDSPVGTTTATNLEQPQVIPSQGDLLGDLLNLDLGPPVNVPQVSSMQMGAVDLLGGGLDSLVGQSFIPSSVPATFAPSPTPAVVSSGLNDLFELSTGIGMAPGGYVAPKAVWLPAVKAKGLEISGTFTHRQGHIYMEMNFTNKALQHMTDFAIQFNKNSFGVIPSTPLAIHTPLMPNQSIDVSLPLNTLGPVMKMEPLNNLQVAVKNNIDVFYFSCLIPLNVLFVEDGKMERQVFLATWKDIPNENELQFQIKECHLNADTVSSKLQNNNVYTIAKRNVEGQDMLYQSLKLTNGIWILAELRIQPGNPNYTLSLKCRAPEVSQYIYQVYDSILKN
Beta-2 adrenergic receptor (Homo sapiens), sequence (P07550 whole entry, looked up): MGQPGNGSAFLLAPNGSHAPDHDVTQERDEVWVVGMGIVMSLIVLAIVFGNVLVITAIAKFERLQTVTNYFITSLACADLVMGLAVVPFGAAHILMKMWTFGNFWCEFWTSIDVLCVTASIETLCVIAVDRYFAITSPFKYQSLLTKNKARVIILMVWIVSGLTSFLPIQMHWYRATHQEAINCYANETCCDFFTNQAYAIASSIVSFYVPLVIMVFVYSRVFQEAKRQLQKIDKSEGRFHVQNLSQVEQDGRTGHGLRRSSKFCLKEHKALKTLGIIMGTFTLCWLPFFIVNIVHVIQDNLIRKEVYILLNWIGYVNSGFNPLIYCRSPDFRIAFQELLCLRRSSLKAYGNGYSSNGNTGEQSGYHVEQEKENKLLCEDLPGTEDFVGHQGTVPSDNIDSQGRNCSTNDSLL
ATP-binding cassette sub-family B member 6 (Homo sapiens), sequence (Q9NP58 whole entry, looked up): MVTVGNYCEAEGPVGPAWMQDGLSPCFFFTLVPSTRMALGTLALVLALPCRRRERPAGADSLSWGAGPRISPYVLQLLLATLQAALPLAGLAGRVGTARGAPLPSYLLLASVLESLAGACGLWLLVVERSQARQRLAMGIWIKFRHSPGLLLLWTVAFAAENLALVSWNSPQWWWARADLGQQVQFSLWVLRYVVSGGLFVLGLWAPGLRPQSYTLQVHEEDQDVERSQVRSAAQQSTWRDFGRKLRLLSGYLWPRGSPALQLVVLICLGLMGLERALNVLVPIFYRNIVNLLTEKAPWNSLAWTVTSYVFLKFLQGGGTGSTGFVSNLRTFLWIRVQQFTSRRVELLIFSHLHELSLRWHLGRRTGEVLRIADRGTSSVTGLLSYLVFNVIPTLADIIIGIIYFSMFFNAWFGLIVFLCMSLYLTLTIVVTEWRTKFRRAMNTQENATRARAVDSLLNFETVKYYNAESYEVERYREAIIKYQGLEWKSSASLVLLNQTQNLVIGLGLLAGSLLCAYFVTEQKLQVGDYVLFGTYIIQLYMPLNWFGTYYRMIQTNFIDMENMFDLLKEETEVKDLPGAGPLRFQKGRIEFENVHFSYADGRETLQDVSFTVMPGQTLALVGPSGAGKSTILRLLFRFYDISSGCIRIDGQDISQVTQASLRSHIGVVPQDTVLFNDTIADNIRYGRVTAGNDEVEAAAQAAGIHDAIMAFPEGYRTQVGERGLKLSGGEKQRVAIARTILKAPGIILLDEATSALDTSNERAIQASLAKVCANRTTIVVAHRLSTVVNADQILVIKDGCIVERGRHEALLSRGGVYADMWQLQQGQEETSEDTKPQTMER

CCOC(=O)C1C(=O)OC(C)(C)C1C(C)C(=O)c1ccc(C)cc1 (centres undefined)
percent of DMSO control GFP [1]: 100% (inactive) | GFP response vs DMSO [2]: 103% (inactive) | percent response of DMSO control [3]: 93.1% (inactive) | GFP response vs DMSO [4]: 110% (inactive) | GFP response, % of DMSO [5]: 116% (inactive) | double positive events [6]: 61.9% | vesicle binding response [6]: 218% (inactive) | inhibition [7]: -6.23% (inactive) | superoxide response (% of plate) [8]: 118% (inactive) | aptamer binding inhibition [9]: 3% (inactive) | response [10]: -17.2% (inactive) | inhibition [11]: -19% (inactive) | response [12]: -5.62% (inactive) | binding (% of control) [13]: 102% (inactive) | efflux inhibition (fraction of control) [14]: -0.09 (inactive) | inhibition [15]: 5% (inactive) | differentiation response [16]: 13.7% (inactive)

CCC(=O)Nc1ccc(C(=O)N2CCN(C(=O)c3ccco3)CC2)cc1
percent of DMSO control GFP [1]: 101% (inactive) | GFP response vs DMSO [2]: 109% (inactive) | percent response of DMSO control [3]: 104% (inactive) | GFP response vs DMSO [4]: 101% (inactive) | GFP response, % of DMSO [5]: 99.7% (inactive) | double positive events [6]: 64.9% | vesicle binding response [6]: 202% (inactive) | inhibition [7]: 4.73% (inactive) | superoxide response (% of plate) [8]: 101% (inactive) | aptamer binding inhibition [9]: 0% (inactive) | response [10]: -11.7% (inactive) | inhibition [11]: 0.87% (inactive) | response [12]: -1.11% (inactive) | binding (% of control) [13]: 95.5% (inactive) | efflux inhibition (fraction of control) [14]: -0.23 (inactive) | inhibition [15]: 0% (inactive) | differentiation response [16]: 7.09% (inactive)

COc1c(O)ccc2c1CN1CCc3cc4c(cc3C1C2)OCO4 (centres undefined)
percent of DMSO control GFP [1]: 107% (inactive) | GFP response vs DMSO [2]: 112% (inactive) | percent response of DMSO control [3]: 93.9% (inactive) | GFP response vs DMSO [4]: 130% (inactive) | GFP response, % of DMSO [5]: 103% (inactive) | double positive events [6]: 61.6% | vesicle binding response [6]: 157% (inactive) | superoxide response (% of plate) [8]: 92.6% (inactive) | aptamer binding inhibition [9]: 1% (inactive) | response [10]: 24.6% (inactive) | inhibition [11]: 30.3% (inactive) | response [12]: -1.39% (inactive) | binding (% of control) [13]: 99.7% (inactive) | efflux inhibition (fraction of control) [14]: 0.66 (active) | inhibition [15]: -25% (inactive) | differentiation response [16]: 23.2% (inactive)

COc1ccc(S(=O)(=O)NCc2ccco2)c2ccccc12
percent of DMSO control GFP [1]: 100% (inactive) | GFP response vs DMSO [2]: 104% (inactive) | percent response of DMSO control [3]: 88.2% (inactive) | GFP response vs DMSO [4]: 114% (inactive) | GFP response, % of DMSO [5]: 87% (inactive) | double positive events [6]: 62.3% | vesicle binding response [6]: 175% (inactive) | inhibition [7]: 7.76% (inactive) | superoxide response (% of plate) [8]: 89.3% (inactive) | aptamer binding inhibition [9]: 3% (inactive) | response [10]: -3.81% (inactive) | inhibition [11]: -4.99% (inactive) | response [12]: 1.41% (inactive) | binding (% of control) [13]: 96.3% (inactive) | efflux inhibition (fraction of control) [14]: -0.13 (inactive) | inhibition [15]: 7% (inactive) | differentiation response [16]: 2.4% (inactive)

Cc1cc(Cl)cc2c1NC(=O)[C@]21[C@@H]2C(=O)N(Cc3ccccc3)C(=O)[C@@H]2[C@@H]2CCCN21
percent of DMSO control GFP [1]: 96.2% (inactive) | GFP response vs DMSO [2]: 95.7% (inactive) | percent response of DMSO control [3]: 90.5% (inactive) | GFP response vs DMSO [4]: 102% (inactive) | GFP response, % of DMSO [5]: 99.6% (inactive) | double positive events [6]: 63.7% | vesicle binding response [6]: 154% (inactive) | inhibition [7]: -232% (inactive) | superoxide response (% of plate) [8]: 95.7% (inactive) | aptamer binding inhibition [9]: 6% (inactive) | response [10]: -4.55% (inactive) | inhibition [11]: -2.45% (inactive) | response [12]: 3.96% (inactive) | binding (% of control) [13]: 104% (inactive) | efflux inhibition (fraction of control) [14]: 0.08 (inactive) | inhibition [15]: -22% (inactive) | differentiation response [16]: -14.8% (inactive)
